# The supplement of paper PMC8728848
# Shown is part of a subset that was picked to be rich in the strongest signals.
# Tests used:
# Test in all cases: glycan array binding signal (z-score within array); higher = stronger binding
# Settings in all cases: glycan notation: IUPAC condensed, linker removed
# [1] = target: Fuc(a1-2)Gal(b1-3)GalNAc(a1-3)[Fuc(a1-2)]Gal(b1-4)Glc
# Summary of the method: (§1)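 Columns mapping to the same glycan were averaged after glycan names were converted to IUPAC-condensed notation. The data come from 3228 arrays in the Consortium for Functional Glycomics database, limited to those with an available protein sequence. Binding is reported as a within-array Z-score averaged across arrays of one protein sequence and across linkers.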
# [2] = target: Fuc(a1-2)Gal(b1-3)[Fuc(a1-4)]GlcNAc
# Summary of the method: as §1
# Fuc(a1-2)Gal(b1-4)Glc6S = target: Fuc(a1-2)Gal(b1-4)Glc6S
# Summary of the method: as §1
# [3] = target: Fuc(a1-2)Gal(b1-4)GlcNAc(b1-2)Man(a1-3)[Fuc(a1-2)Gal(b1-4)GlcNAc(b1-2)Man(a1-6)]Man(b1-4)GlcNAc(b1-4)[Fuc(a1-6)]GlcNAc
# Summary of the method: as §1
# [4] = target: Fuc(a1-2)Gal(b1-4)GlcNAc(b1-6)GalNAc
# Summary of the method: as §1
# [5] = target: Fuc(a1-2)Gal(b1-4)[Fuc(a1-3)]GlcNAc
# Summary of the method: as §1
# [6] = target: Fuc(a1-2)Gal6S(b1-3)GlcNAc6S
# Summary of the method: as §1
# Fuc(a1-2)Gal6S(b1-4)Glc = target: Fuc(a1-2)Gal6S(b1-4)Glc
# Summary of the method: as §1
# [7] = target: Fuc(a1-2)[Gal(a1-3)]Gal(b1-3)GalNAc
# Summary of the method: as §1
# [8] = target: Fuc(a1-2)[Gal(a1-3)]Gal(b1-3)GlcNAc(b1-2)Man(a1-3)[Fuc(a1-2)[Gal(a1-3)]Gal(b1-3)GlcNAc(b1-2)Man(a1-6)]Man(b1-4)GlcNAc(b1-4)GlcNAc
# Summary of the method: as §1
# [9] = target: Fuc(a1-2)[Gal(a1-3)]Gal(b1-3)GlcNAc(b1-2)Man(a1-3)[Fuc(a1-2)[Gal(a1-3)]Gal(b1-3)GlcNAc(b1-2)Man(a1-6)]Man(b1-4)GlcNAc(b1-4)[Fuc(a1-6)]GlcNAc
# Summary of the method: as §1
# [10] = target: Fuc(a1-2)[Gal(a1-3)]Gal(b1-4)GlcNAc(b1-2)Man
# Summary of the method: as §1
# [11] = target: Fuc(a1-3)[Gal(b1-4)]GlcNAc(b1-2)Man(a1-3)[Fuc(a1-3)[Gal(b1-4)]GlcNAc(b1-2)Man(a1-6)]Man(b1-4)GlcNAc(b1-4)GlcNAc
# Summary of the method: as §1
# [12] = target: Fuc(a1-3)[Gal(b1-4)]GlcNAc(b1-3)Gal(b1-4)[Fuc(a1-3)]GlcNAc(b1-3)Gal(b1-4)[Fuc(a1-3)]GlcNAc
# Summary of the method: as §1
# [13] = target: Fuc(a1-3)[Gal3S(b1-4)]Glc
# Summary of the method: as §1
# [14] = target: Gal(a1-3)Gal(b1-3)[Fuc(a1-4)]GlcNAc(b1-2)Man(a1-3)[Gal(a1-3)Gal(b1-3)[Fuc(a1-4)]GlcNAc(b1-2)Man(a1-6)]Man(b1-4)GlcNAc(b1-4)GlcNAc
# Summary of the method: as §1
# [15] = target: Gal(a1-3)Gal(b1-4)GlcNAc(b1-2)Man
# Summary of the method: as §1
# [16] = target: Gal(a1-3)Gal(b1-4)GlcNAc(b1-6)GalNAc
# Summary of the method: as §1
# [17] = target: Gal(b1-3)GlcNAc(a1-6)Gal(b1-4)GlcNAc
# Summary of the method: as §1
# [18] = target: Gal(b1-3)GlcNAc(b1-2)[Gal(b1-3)GlcNAc(b1-6)]Man(a1-6)[Gal(b1-3)GlcNAc(b1-2)Man(a1-3)]Man(b1-4)GlcNAc(b1-4)GlcNAc
# Summary of the method: as §1
# [19] = target: Gal(b1-3)GlcNAc(b1-3)Gal(b1-4)GlcNAc(b1-2)[Gal(b1-3)GlcNAc(b1-3)Gal(b1-4)GlcNAc(b1-6)]Man(a1-6)[Gal(b1-3)GlcNAc(b1-3)Gal(b1-4)GlcNAc(b1-2)Man(a1-3)]Man(b1-4)GlcNAc(b1-4)[Fuc(a1-6)]GlcNAc
# Summary of the method: as §1
# [20] = target: Gal(b1-3)GlcNAc(b1-3)Gal(b1-4)GlcNAc(b1-3)Gal(b1-4)GlcNAc(b1-2)[Gal(b1-3)GlcNAc(b1-3)Gal(b1-4)GlcNAc(b1-3)Gal(b1-4)GlcNAc(b1-6)]Man(a1-6)[Gal(b1-3)GlcNAc(b1-3)Gal(b1-4)GlcNAc(b1-3)Gal(b1-4)GlcNAc(b1-2)Man(a1-3)]Man(b1-4)GlcNAc(b1-4)[Fuc(a1-6)]GlcNAc
# Summary of the method: as §1
# [21] = target: Gal(b1-3)[Neu5Ac(a2-6)]GlcNAc(b1-4)Gal(b1-4)Glc
# Summary of the method: as §1
# Gal(b1-4)Gal = target: Gal(b1-4)Gal
# Summary of the method: as §1
# [22] = target: Gal(b1-4)GalNAc(a1-3)[Fuc(a1-2)]Gal(b1-4)GlcNAc
# Summary of the method: as §1
# [23] = target: Gal(b1-4)GlcNAc(b1-2)Man(a1-3)[Man(a1-6)]Man(b1-4)GlcNAc(b1-4)GlcNAc
# Summary of the method: as §1
# [24] = target: Gal(b1-4)GlcNAc(b1-2)[Gal(b1-4)GlcNAc(b1-4)]Man(a1-3)[Gal(b1-4)GlcNAc(b1-2)Man(a1-6)]Man(b1-4)GlcNAc(b1-4)GlcNAc
# Summary of the method: as §1
# [25] = target: Gal(b1-4)GlcNAc(b1-2)[Gal(b1-4)GlcNAc(b1-4)]Man(a1-3)[GlcNAc(b1-4)][Gal(b1-4)GlcNAc(b1-2)[Gal(b1-4)GlcNAc(b1-6)]Man(a1-6)]Man(b1-4)GlcNAc(b1-4)GlcNAc
# Summary of the method: as §1
# [26] = target: Gal(b1-4)GlcNAc(b1-2)[Gal(b1-4)GlcNAc(b1-6)]Man(a1-6)[Gal(b1-4)GlcNAc(b1-2)Man(a1-3)]Man(b1-4)GlcNAc(b1-4)GlcNAc
# Summary of the method: as §1
# [27] = target: Gal(b1-4)GlcNAc(b1-3)Gal(b1-4)GlcNAc(b1-2)[Gal(b1-4)GlcNAc(b1-3)Gal(b1-4)GlcNAc(b1-6)]Man(a1-6)[Gal(b1-4)GlcNAc(b1-3)Gal(b1-4)GlcNAc(b1-2)Man(a1-3)]Man(b1-4)GlcNAc(b1-4)GlcNAc
# Summary of the method: as §1
binder,measurement,setting,value
Mermaid1 (Stilbonema majum) (protein) MGSSHHHHHHSSGLVPRGSHMAASGWLRSPQGTVVKLYRRSLSWSKADEFCKDVDGRLVVDRTADMHLFLIKNVLKEKKSRVWVGLRRTAPHSRTWIWSDGTRQNEDDLDANLWLRDEPNDAAGEEECALFMYSPWEKAWGLNDYLCRGGCRSYQFICEKWIR,glycan array binding signal (z-score),[1],-0.132
same,glycan array binding signal (z-score),[2],-0.578
same,glycan array binding signal (z-score),Fuc(a1-2)Gal(b1-4)Glc6S,2.97
same,glycan array binding signal (z-score),[3],3.06
same,glycan array binding signal (z-score),[4],-0.219
same,glycan array binding signal (z-score),[5],0
same,glycan array binding signal (z-score),[6],1.58
same,glycan array binding signal (z-score),Fuc(a1-2)Gal6S(b1-4)Glc,-0.65
same,glycan array binding signal (z-score),[7],3.08
same,glycan array binding signal (z-score),[8],-0.403
same,glycan array binding signal (z-score),[9],-0.259
same,glycan array binding signal (z-score),[10],-0.732
same,glycan array binding signal (z-score),[11],-0.717
same,glycan array binding signal (z-score),[12],-0.381
same,glycan array binding signal (z-score),[13],0.419
same,glycan array binding signal (z-score),[14],2.49
same,glycan array binding signal (z-score),[15],-0.331
same,glycan array binding signal (z-score),[16],-0.176
same,glycan array binding signal (z-score),[17],0.067
same,glycan array binding signal (z-score),[18],-0.787
same,glycan array binding signal (z-score),[19],4.98
same,glycan array binding signal (z-score),[20],6.8
same,glycan array binding signal (z-score),[21],-0.953
same,glycan array binding signal (z-score),Gal(b1-4)Gal,3.2
same,glycan array binding signal (z-score),[22],1.62
same,glycan array binding signal (z-score),[23],2.41
same,glycan array binding signal (z-score),[24],0.823
same,glycan array binding signal (z-score),[25],-1.01
same,glycan array binding signal (z-score),[26],-0.567
same,glycan array binding signal (z-score),[27],4.04
